# Assay results as given in ChEMBL document CHEMBL3988442, “University of Dundee, Small-Polar-MMV Screening Library” (2021).
# For some assays here: Potency and affinity values are given separately.
# Columns and labels:
# Design in all cases: scale not given: direction of the effect not stated beside the values
# [1] = target: Protein translocase subunit SecA (Escherichia coli (strain K12)) (UniProt P10408); assay: Assay to Identify E. coli SecA ATPase Inhibitors; format: functional; settings: 30 µM
# Chain of Protein translocase subunit SecA (Escherichia coli (strain K12)) (P10408 whole entry): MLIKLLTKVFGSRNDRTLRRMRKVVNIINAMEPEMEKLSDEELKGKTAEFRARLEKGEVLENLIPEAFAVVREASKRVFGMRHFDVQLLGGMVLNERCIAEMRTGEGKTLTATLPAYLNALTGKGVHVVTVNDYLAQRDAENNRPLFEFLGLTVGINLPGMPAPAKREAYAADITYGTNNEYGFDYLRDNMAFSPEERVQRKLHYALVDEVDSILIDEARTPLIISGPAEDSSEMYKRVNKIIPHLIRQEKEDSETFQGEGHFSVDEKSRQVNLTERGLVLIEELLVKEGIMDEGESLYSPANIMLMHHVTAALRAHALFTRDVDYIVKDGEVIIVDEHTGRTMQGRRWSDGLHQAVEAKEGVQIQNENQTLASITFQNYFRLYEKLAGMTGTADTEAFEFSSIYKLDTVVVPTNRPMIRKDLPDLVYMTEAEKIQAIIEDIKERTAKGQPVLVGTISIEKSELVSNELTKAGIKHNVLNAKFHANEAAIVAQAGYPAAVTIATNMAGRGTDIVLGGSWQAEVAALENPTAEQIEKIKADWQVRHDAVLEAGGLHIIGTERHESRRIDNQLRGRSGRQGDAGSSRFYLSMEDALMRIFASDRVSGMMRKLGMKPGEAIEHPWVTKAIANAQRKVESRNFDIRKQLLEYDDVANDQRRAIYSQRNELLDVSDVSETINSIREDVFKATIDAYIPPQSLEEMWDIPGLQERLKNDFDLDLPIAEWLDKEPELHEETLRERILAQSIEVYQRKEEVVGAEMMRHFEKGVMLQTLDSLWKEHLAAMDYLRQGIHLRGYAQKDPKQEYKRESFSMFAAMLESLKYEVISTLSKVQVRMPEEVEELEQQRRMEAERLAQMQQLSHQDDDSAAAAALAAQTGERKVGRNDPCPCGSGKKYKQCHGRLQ
# [2] = target: T1, Ubiquitin-activating enzyme e1, putative (Leishmania donovani (strain BPK282A1)) (UniProt E9BSI1); assay: Leishmania donovani Ubiquitin Activating Enzyme (LdE1); format: functional; settings: 30 µM
# T1 sequence (whole entry): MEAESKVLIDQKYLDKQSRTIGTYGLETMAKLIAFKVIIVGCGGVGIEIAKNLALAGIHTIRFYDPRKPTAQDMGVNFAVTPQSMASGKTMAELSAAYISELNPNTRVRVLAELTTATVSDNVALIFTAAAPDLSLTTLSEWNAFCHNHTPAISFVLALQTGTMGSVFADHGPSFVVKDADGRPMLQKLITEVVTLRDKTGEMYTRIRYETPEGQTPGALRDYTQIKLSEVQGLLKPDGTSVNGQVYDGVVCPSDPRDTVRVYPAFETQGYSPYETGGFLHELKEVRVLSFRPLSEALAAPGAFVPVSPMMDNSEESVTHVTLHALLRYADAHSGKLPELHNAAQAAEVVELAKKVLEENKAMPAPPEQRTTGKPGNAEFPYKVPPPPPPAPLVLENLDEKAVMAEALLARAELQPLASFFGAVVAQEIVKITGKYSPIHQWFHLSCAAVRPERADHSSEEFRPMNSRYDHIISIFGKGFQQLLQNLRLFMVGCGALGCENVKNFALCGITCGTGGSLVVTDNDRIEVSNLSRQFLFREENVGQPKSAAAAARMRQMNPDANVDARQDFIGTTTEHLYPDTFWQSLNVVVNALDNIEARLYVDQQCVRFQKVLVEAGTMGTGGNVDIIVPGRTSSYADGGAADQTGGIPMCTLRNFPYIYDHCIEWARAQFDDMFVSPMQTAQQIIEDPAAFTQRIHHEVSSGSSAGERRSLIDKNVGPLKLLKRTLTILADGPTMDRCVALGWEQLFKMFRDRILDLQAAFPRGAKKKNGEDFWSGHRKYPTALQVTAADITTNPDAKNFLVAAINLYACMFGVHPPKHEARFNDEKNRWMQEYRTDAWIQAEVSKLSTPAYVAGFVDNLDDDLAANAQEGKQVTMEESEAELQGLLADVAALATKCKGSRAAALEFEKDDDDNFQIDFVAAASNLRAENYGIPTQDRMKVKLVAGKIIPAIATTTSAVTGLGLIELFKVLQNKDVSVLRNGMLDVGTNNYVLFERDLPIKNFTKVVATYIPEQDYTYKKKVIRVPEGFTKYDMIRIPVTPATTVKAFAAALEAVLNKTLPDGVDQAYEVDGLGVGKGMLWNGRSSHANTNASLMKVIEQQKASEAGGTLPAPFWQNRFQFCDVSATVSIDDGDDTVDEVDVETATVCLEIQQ
# [3] = target: AMP-activated protein kinase, AMPK (Homo sapiens) (UniProt P54646+O43741+P54619+Q9UGJ0+Q9Y478+Q13131+Q9UGI9); assay: AMP-dependent Kinase enzyme assay. An in vitro enzyme assay that detects ADP turnover that is directly proportional to AMPK activity. This uses naive AMPK that is activated during the assay with MK-8722; format: functional; settings: 30 µM
# [4] = target: Sialic acid-binding Ig-like lectin 9 (Homo sapiens) (UniProt Q9Y336); assay: Hs-Siglec9 ALPHAscreen SOP 20170721; settings: 10 µM
# Chain of Sialic acid-binding Ig-like lectin 9 (Homo sapiens) (Q9Y336 whole entry): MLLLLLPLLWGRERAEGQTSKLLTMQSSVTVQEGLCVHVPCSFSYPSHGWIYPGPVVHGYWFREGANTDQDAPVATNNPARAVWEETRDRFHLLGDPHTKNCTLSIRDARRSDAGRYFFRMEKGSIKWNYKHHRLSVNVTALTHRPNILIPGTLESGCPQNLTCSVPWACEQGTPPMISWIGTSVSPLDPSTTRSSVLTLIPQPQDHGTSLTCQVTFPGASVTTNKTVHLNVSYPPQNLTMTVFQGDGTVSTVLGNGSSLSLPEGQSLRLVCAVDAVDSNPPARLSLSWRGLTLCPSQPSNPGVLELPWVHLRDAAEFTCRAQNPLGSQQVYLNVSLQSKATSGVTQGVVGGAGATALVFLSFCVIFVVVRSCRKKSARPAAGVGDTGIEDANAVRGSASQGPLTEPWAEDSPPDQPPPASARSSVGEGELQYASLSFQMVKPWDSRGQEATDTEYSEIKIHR
# [5] = test system: Trypanosoma cruzi; assay: Trypanosoma cruzi phosphomannomutase and mannose-1-phosphate guanylyltransferase assay; format: functional; settings: 10 µM
# [6] = target: T2, Arginase-2, mitochondrial (Homo sapiens) (UniProt P78540); assay: in vitro enzyme assay to detect the production of urea directly proportional to the activity of Arginase II; format: functional; settings: 33.3 µM; further: in the data most compounds retested in dose-response had high values
# T2 sequence (whole entry): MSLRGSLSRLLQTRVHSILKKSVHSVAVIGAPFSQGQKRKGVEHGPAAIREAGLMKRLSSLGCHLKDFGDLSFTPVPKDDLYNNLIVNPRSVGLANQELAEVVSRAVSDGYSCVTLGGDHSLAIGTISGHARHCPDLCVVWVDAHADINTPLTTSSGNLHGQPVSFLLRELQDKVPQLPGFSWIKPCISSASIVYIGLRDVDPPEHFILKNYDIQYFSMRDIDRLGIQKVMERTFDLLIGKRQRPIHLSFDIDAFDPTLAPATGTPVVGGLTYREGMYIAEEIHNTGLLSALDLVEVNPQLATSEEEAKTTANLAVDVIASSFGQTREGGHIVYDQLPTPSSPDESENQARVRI
# [7] = target: T3, Proteasome subunit beta (Trypanosoma cruzi) (UniProt O96673); assay: Trypanosoma cruzi proteasome chymotrypsin-like activity (TcProtChymo) assay.; further: in the data most compounds retested in dose-response had high values; format: functional; settings: 9.37 µM
# T3 sequence (whole entry): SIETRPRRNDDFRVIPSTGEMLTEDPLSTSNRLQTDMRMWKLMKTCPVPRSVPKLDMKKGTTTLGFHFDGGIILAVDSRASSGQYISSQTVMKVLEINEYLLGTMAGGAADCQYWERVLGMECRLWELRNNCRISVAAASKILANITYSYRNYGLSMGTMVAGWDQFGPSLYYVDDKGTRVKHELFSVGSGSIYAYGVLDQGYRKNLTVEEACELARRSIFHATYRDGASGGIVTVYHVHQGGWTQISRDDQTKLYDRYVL
# [8] = organism: Homo sapiens; assay: To identify inhibition of the IFN signalling (Jak-Stat) pathway via expression of an eGFP reporter gene under the control of an IFN-stimulated response element (ISRE) containing MxA promoter.; format: functional; settings: 30 µM
# [9] = target: T4, Tyrosyl-tRNA synthetase, putative (Trypanosoma cruzi (strain CL Brener)) (UniProt Q4DSP6); assay: Trypanosoma cruzi tyrosyl tRNA synthetase (TcYRS) _High Tyrosine SOP; format: functional; settings: 30 µM; further: in the data most compounds retested in dose-response had high values
# T4 sequence (whole entry): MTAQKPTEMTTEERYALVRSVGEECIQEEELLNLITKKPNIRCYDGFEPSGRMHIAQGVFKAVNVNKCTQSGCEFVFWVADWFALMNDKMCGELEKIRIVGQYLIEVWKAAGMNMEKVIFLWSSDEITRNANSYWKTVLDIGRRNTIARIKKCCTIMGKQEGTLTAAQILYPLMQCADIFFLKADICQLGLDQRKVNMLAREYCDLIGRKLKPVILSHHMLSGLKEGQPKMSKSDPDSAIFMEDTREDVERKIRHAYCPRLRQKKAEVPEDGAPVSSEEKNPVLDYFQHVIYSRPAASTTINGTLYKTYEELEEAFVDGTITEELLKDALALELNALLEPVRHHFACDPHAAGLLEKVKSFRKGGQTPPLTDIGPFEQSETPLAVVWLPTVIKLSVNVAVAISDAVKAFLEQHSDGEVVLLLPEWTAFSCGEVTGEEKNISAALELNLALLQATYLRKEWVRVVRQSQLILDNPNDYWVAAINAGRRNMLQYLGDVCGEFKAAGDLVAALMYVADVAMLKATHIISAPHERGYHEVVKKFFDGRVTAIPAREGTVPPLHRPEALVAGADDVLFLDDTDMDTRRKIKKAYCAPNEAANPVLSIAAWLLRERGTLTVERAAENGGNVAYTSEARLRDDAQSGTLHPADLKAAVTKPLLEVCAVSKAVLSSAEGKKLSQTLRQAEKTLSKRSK
# [10] = target: T4, Tyrosyl-tRNA synthetase, putative (Trypanosoma cruzi (strain CL Brener)); assay: Trypanosoma cruzi tyrosyl tRNA synthetase (TcYRS) SOP; format: functional; settings: 30 µM
# [11] = target: Chromo domain-containing protein 1 (Saccharomyces cerevisiae (strain ATCC 204508 / S288c) (Baker's yeast)) (UniProt P32657); assay: ScCHD-1 Enzyme Inhibition Assay; format: functional; settings: 30 µM; further: in the data most compounds retested in dose-response had high values
# Chain of Chromo domain-containing protein 1 (Saccharomyces cerevisiae (strain ATCC 204508 / S288c) (Baker's yeast)) (P32657 whole entry, the tested form may be a part): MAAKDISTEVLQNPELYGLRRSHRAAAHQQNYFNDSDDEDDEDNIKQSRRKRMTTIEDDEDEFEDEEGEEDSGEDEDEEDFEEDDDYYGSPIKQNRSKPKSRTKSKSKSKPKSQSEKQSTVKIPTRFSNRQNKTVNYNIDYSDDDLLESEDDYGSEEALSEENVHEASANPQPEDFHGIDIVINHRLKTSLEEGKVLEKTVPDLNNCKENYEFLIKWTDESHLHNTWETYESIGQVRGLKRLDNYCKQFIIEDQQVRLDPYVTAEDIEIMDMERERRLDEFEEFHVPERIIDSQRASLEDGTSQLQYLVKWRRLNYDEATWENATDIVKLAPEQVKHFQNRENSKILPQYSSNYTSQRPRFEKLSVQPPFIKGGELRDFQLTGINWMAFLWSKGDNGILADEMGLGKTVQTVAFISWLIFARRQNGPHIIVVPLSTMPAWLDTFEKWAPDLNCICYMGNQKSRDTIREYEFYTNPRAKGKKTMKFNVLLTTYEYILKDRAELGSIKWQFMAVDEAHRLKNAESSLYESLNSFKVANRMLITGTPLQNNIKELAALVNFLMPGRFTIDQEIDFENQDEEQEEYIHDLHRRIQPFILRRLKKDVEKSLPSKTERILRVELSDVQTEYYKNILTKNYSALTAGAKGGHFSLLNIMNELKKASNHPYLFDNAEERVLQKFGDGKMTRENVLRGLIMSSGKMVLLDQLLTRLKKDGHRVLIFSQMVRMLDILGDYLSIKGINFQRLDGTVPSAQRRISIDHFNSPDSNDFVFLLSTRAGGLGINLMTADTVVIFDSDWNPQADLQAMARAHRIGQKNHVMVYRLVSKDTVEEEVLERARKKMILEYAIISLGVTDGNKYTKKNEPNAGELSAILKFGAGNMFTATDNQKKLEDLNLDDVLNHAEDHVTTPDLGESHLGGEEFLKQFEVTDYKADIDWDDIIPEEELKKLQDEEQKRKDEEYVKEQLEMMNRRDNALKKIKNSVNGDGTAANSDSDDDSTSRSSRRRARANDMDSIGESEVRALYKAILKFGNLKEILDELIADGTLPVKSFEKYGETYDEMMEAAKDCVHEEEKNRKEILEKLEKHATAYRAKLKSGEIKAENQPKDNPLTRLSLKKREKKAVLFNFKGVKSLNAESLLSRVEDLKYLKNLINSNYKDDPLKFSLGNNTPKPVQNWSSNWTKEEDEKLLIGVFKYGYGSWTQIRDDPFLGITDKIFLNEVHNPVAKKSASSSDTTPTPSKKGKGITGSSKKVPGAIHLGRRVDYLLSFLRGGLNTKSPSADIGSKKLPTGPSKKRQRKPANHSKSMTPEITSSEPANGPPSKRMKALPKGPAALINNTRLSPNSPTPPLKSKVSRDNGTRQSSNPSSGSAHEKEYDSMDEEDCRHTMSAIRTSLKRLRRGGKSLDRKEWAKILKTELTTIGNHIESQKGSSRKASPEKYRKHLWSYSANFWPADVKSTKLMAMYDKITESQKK
Compound,Percent Effect [1],Percent Effect [2],Percent Effect [3],Percent Effect [4],Percent Effect [5],Percent Effect [6],Percent Effect [7],Percent Effect [8],Percent Effect [9],Percent Effect [10],Percent Effect [11]
COc1ccc(CN2CCCC(Nc3cccc(F)c3)C2)cc1O (configuration not stated),-3.14%,0%,-3.77%,-2%,-0.293%,-0.744%,-5.06%,53.9%,2.15%,6.17%,1.38%
CCCS(=O)(=O)N1CCC2(CN(c3ccsc3)C(=O)CN2C)C1 (configuration not stated),-3.95%,8.11%,-1%,-0.171%,2.34%,5.83%,10.6%,-4.15%,9.9%,6.1%,-1.58%
Cc1nc(CN(Cc2ccccc2)C2CCS(=O)(=O)C2)oc1C (configuration not stated),-2.4%,15.8%,-3.46%,2.71%,5.32%,-1.08%,10.4%,-8.35%,7.39%,23.5%,-6.72%
CCN(CC)C(C(=O)NCc1ccc(N2CCCC2)nc1)C(C)C (configuration not stated),-6%,5.41%,-3.6%,6.67%,-5.94%,-4.41%,11.9%,10.1%,2.46%,1.24%,-4.84%
Cc1cnn(CC2CCCCN2C(=O)c2ccnc(N(C)C)c2)c1 (configuration not stated),-4.87%,10.4%,2.75%,9.97%,-0.49%,4.42%,13.8%,5.85%,2.86%,9.41%,-16.5%
N#Cc1cccc(CS(=O)(=O)NCCC(O)c2ccccc2)c1 (configuration not stated),13%,5.33%,-6.17%,7.18%,4.77%,15.1%,16.2%,3.01%,4.92%,16.1%,-6.38%
O=C(c1ccc[nH]1)N1C[C@H]2CC[C@@H]1CN(C1Cc3ccccc3C1)C2,-0.308%,8.11%,-3.81%,12.3%,3.62%,23.1%,10.7%,-4.7%,6.45%,18.5%,-2.58%
COCC(=O)N1CC[C@H]2C[C@@H](c3nnc(C4CC4)o3)O[C@@H]2C1,-5.18%,18.7%,-7.93%,0.755%,1.74%,-57.2%,19.5%,-2.44%,4.17%,17.5%,-6.39%
O=C(CCc1nc2cccnc2[nH]1)NCc1ccc2c(c1)OCO2,-3.15%,12%,2.23%,0.158%,0%,-10.4%,14.1%,-11.6%,9.52%,17.9%,-10%
CO[C@H]1CCN(Cc2cnn(C)c2)[C@@H]2CN(Cc3cccnc3)C[C@H]12,-0.848%,12%,6.27%,-3.02%,-3.93%,-8.63%,9.06%,-3.47%,2.12%,5.13%,-7.83%
COc1ccc(OCC(=O)NS(=O)(=O)c2cc(F)ccc2F)cc1,-8%,0%,5.69%,-4.95%,-3.28%,-3.33%,5.34%,22.6%,-3.7%,-4.88%,-2.11%
c1ccc(Cn2ccnc2CN2CCOC(Cn3cccn3)C2)cc1 (configuration not stated),-9.1%,3.8%,9.54%,2.25%,-7.69%,-5.81%,4.12%,2.94%,8.33%,17.7%,-16.1%
Cc1ccoc1-c1nnc(CNCCn2cccn2)o1,-0.597%,22.8%,-3.87%,-12.1%,3.12%,1.52%,7.29%,23.9%,7.39%,24.1%,-15.5%
O=C(C1CCCc2[nH]ncc21)N1CCCC1 (configuration not stated),-2.14%,-2.7%,2.45%,-7.51%,-0.0978%,-1.24%,5.92%,-17.4%,-2.15%,-6.17%,-2.26%
CCc1cnc2c(c1Nc1ccncc1)c(=O)n(C)c(=O)n2C,0.799%,18.2%,5.71%,-13.1%,2.27%,1.94%,14.6%,35.5%,7.41%,14.1%,-10.9%
Cc1cc(CN2CCN(C(=O)NC(C)Cn3ccnc3)CC2)no1 (configuration not stated),-1.68%,5.26%,3.31%,7.81%,3.38%,1.53%,-4.18%,9.94%,3.43%,7.32%,-4.96%
CCOCC1CN(C(=O)c2cccn2C)Cc2cnn(CC3CC3)c21 (configuration not stated),-4.01%,5.2%,-0.603%,8.24%,0.69%,-12.3%,3.48%,6.88%,11.6%,16.7%,-8.59%
CC(=O)N1CCC(CN2CCN(Cc3nccn3C)C(C)C2)CC1 (configuration not stated),-0.614%,18.9%,-4.02%,-8.56%,-2.14%,4.25%,14.5%,17.6%,9.9%,15.8%,-2.18%
CC(NC(=O)c1nc(=O)[nH][nH]1)c1ccc(OCC2CC2)c(F)c1 (configuration not stated),-5.77%,10.5%,-0.945%,-1.85%,4.58%,-3.55%,4.7%,4.1%,5.32%,10.4%,-13.1%
Cc1ccc(CNC(=O)CN2C=Nc3ccccc3S2(=O)=O)s1,-3.17%,21.1%,-5.67%,-1.55%,6.07%,-0.36%,3.98%,9.85%,10.3%,23.5%,-6.54%
CCC1=N[C@@]2(CC[C@@H]3CN(C(=O)NCC(C)C)C[C@@H]32)C(=O)N1CC(C)C,-3.96%,8%,0.0094%,5.84%,4.25%,-55%,12.8%,2.46%,8.33%,10%,-6.18%
Cc1cnn(CC2CN(Cc3nc(-c4ccoc4)no3)CCO2)c1 (configuration not stated),-2.87%,8.11%,-1.58%,1.14%,7.08%,0.401%,2.16%,13.1%,3.45%,11.1%,-9.57%
